Assay [1] can be described thus: antimalarial activity against Dd2 strain (AID 2302;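 active = growth inhibition above 50% at the single 2 µM test dose, taken to imply half-maximal potency below 2 µM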;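 also: 0% = DMSO untreated growth and 100% = chloroquine plus artemisinin killed control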). The settings on record: P. falciparum Dd2 in RBCs, LDH growth readout, 72 h; at 2 µM; hits give high values.
A short description of assay [2]: HepG2 cytotoxicity, primary screen, cytotoxicity control for P. falciparum antimalarial project, cell-based, ATP luminescence (AID 2303;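 active = inhibition above 50%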;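 also: 0% = DMSO wells and 100% = digitonin-killed cells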). Particulars: HepG2 viability, 24-48 h, at 10 µM, hits give high values.
The target in assay [3] is L-lactate dehydrogenase (Plasmodium falciparum (isolate CDC / Honduras)) (UniProt Q27743). The experiment in a line: PfLDH activity inhibition – cell lysate, 3D7 strain, counter-screen for P. falciparum growth inhibition project (AID 2304).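 Also: 0% = vehicle and 100% = reference inhibitor.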 The settings on record: P. falciparum 3D7 crude extract, LDH APAD/NBT absorbance; at 2 µM; hits give high values. A general note: Counterscreens check selectivity or assay interference.

The nature of assay [4]: inhibition of 3D7 malaria parasite growth – strain 3D7 (AID 2306).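 Also: 0% = DMSO wells and 100% = chloroquine plus artemisinin control wells.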 The settings on record: P. falciparum 3D7 erythrocytic growth, LDH absorbance, 72 h; at 2 µM; hits give high values.
The target in assay [5] is Calcium-dependent protein kinase 1 (Plasmodium falciparum (isolate 3D7)) (UniProt P62344). The experiment in a line: PfCDPK1 kinase inhibitors, biochemical, TCAMS library (AID 1159585; cut-off not given, nearly all actives have IC50 up to about 0.98 µM;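 also: inhibitors leave more ATP so luminescence rises with inhibition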). Particulars: recombinant PfCDPK1, Kinase-Glo ATP depletion luminescence.
Assay [6] addresses Plasmodium falciparum protein kinase 6 (PK6, PF3D7_1337100) (UniProt Q8IDW1). Nature of the assay: PfPK6 kinase inhibitors, biochemical, TCAMS library (AID 1159586). Particulars: recombinant PfPK6, Kinase-Glo ATP depletion luminescence.
The target of assay [7] is Protein kinase 7 (PK7), Plasmodium falciparum 3D7 (PF3D7_0213400) (UniProt Q7YTF7). Nature of the assay: inhibition of Plasmodium PK7 catalytic activity – biochemical, TCAMS antimalarial set, Kinase-Glo luminescence (AID 1159587). Particulars: recombinant PfPK7, Kinase-Glo ATP depletion luminescence.
The target of assay [8] is Calcium-dependent protein kinase 4 (Plasmodium falciparum (isolate 3D7)) (UniProt Q8IBS5). The experiment in a line: PfCDPK4 kinase inhibitors, biochemical, TCAMS library (AID 1159588; cut-off not given, nearly all actives have IC50 up to about 0.91 µM). The settings on record: recombinant PfCDPK4, Kinase-Glo ATP depletion luminescence. (In general: Kinase-Glo measures the ATP left after a reaction by luminescence.)

Unmarked numbers belong to inactive results. For some of these results: Potency and affinity values are given separately. Active and inactive are the calls of the source. Unless noted, no rule for the calls is given here.

Chain of Protein kinase 7 (PK7), Plasmodium falciparum 3D7 (PF3D7_0213400) (Q7YTF7 1-343): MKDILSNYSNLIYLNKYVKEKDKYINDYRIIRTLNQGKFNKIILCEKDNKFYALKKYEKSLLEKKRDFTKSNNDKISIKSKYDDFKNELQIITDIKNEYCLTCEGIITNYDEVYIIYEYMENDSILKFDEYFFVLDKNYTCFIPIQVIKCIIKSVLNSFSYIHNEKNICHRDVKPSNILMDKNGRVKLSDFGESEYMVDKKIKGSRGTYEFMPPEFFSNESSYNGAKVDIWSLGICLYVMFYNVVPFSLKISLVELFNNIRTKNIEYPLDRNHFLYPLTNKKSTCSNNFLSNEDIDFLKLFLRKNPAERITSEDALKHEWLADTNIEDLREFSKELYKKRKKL
Chain of Calcium-dependent protein kinase 1 (Plasmodium falciparum (isolate 3D7)) (P62344 whole entry, looked up): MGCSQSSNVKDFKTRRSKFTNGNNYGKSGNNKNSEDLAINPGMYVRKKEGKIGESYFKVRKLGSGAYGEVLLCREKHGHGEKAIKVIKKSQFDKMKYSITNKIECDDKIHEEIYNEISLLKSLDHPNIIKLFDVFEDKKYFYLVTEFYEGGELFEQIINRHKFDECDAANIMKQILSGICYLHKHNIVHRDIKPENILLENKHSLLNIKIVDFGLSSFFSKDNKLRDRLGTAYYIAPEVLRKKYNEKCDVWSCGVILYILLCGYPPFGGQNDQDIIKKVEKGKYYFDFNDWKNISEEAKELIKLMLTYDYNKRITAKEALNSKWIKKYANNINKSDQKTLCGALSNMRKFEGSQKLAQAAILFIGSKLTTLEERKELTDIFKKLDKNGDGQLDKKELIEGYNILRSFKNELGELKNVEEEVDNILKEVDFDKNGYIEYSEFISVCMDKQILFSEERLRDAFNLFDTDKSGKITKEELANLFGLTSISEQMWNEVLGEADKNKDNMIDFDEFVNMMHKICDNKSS
Chain of L-lactate dehydrogenase (Plasmodium falciparum (isolate CDC / Honduras)) (Q27743 whole entry, looked up): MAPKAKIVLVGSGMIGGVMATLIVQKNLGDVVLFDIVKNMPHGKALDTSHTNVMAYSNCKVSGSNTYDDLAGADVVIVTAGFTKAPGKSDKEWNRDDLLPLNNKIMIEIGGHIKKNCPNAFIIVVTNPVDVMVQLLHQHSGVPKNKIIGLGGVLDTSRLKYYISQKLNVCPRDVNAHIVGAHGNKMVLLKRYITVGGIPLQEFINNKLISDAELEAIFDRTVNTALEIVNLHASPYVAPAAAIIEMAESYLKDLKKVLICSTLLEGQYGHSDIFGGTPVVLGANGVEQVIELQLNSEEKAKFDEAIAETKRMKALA
Chain of Calcium-dependent protein kinase 4 (Plasmodium falciparum (isolate 3D7)) (Q8IBS5 whole entry, looked up): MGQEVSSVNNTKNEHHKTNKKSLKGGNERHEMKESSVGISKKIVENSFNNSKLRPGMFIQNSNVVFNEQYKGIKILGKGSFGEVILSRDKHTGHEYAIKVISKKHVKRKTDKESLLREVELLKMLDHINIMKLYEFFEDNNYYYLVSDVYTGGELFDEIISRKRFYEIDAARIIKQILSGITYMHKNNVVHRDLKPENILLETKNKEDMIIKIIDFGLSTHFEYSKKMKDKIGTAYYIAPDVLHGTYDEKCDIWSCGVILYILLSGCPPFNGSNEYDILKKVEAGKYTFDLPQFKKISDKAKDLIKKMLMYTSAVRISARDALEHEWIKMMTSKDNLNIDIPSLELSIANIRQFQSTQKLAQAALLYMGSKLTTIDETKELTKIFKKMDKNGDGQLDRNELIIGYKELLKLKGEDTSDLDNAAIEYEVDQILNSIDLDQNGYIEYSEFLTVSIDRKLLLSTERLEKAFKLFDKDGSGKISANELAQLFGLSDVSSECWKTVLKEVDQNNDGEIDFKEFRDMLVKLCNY
Chain of Plasmodium falciparum protein kinase 6 (PK6, PF3D7_1337100) (Q8IDW1 1-305): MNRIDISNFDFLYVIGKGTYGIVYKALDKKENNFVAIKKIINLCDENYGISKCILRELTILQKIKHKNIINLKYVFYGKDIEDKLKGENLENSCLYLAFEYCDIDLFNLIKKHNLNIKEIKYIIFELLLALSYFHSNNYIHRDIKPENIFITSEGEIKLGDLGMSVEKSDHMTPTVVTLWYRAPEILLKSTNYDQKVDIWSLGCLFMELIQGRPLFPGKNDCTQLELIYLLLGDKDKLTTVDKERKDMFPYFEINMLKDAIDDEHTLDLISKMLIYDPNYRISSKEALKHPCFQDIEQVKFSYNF

For orientation: inhibition means the relative decrease from the control value, in per cent. Take `NC(=O)Nc1ccc2cn[nH]c2c1`: the figures for the growth inhibition in assay [1] and in assay [4] were -2% and 97% (active), respectively. Besides, the inhibition was 4% in assay [2] and -3% in assay [3]. Moreover, the outcome in assay [5], in assay [6], in assay [7] and in assay [8] was inactive.

Regarding `Cc1ccccc1C(=O)NC(NC(=S)Nc1ccc([N+](=O)[O-])cc1)C(Cl)(Cl)Cl` (stereo not given), the growth inhibition was 39% in assay [1] and 101% (active) in assay [4]. The inhibition is -7% in assay [2] and 0% in assay [3]. Besides, the outcome in assay [5], in assay [6], in assay [7] and in assay [8] was inactive.

Regarding `COCc1nc(N)nc(N)c1-c1ccc(Cl)c(Cl)c1`, the growth inhibition in assay [1] is 1%; in assay [4] it was 84% (active). Also, the inhibition in assay [2] is 4%; in assay [3], -1%. Also, the result in assay [5], in assay [6], in assay [7] and in assay [8] was inactive.

In the case of `Cc1ccc(O)cc1Nc1c(C(N)=O)cnc2ccc(-c3cncs3)cc12`, the results for the growth inhibition in assay [1] and in assay [4] were 99% (active) and 100% (active), respectively. In addition, the inhibition in assay [2] was 21%; in assay [3], 3%. Further, the result in assay [5], in assay [6], in assay [7] and in assay [8] was inactive.

Regarding `CN(c1ccc(NC(=O)c2ccc(F)cc2)cc1)C1CCN(Cc2cccc(F)c2)C1` (stereo not given), the growth inhibition is 74% (active) in assay [1] and 81% (active) in assay [4]. Further, the inhibition in assay [2] was 3%; in assay [3] it was -2%. The result in assay [5], in assay [6], in assay [7] and in assay [8] was inactive.

With `O=C(Nc1ccc(Br)c(C(F)(F)F)c1)c1cccc([N+](=O)[O-])c1`, the growth inhibition in assay [1] was 3%; in assay [4], 94% (active). Further, the inhibition is 24% in assay [2] and -7% in assay [3]. Moreover, the outcome in assay [5], in assay [6], in assay [7] and in assay [8] was inactive.

For the compound `COc1cc2nc(N3CCC(CNC(=O)c4ccc(-c5ccc(C(=O)N(C)C)cc5)c(OCCO)c4)CC3)nc(N)c2cc1OC`, the growth inhibition in assay [1] is 18%; in assay [4], 96% (active). Further, the inhibition is 10% in assay [2] and -3% in assay [3]. Also, the result in assay [5], in assay [6], in assay [7] and in assay [8] was inactive.

For the compound `CC(=NNC(=S)NC(C)(C)C)c1ccccn1`, the growth inhibition in assay [1] is 100% (active); in assay [4] it was 99% (active). Also, the results for the inhibition in assay [2] and in assay [3] were 63% (active) and -3%, respectively. The outcome in assay [5], in assay [6], in assay [7] and in assay [8] was inactive.

As for `O=C(c1cc2nc3c(c(C(F)(F)F)n2n1)CCc1ccccc1-3)N1CCN2CCCC2C1` (stereo not given), the growth inhibition was 3% in assay [1] and 94% (active) in assay [4]. Besides, the values for the inhibition in assay [2] and in assay [3] were -8% and 0%, respectively. Moreover, the outcome in assay [5], in assay [6], in assay [7] and in assay [8] was inactive.

Consider `S=C(NN=Cc1ccccn1)Nc1ccc2c(c1)OCCO2`, for which the growth inhibition in assay [1] was 33%; in assay [4] it was 82% (active). The inhibition in assay [2] is 55% (active); in assay [3], 6%. Besides, the outcome in assay [5], in assay [6], in assay [7] and in assay [8] was inactive.

Consider `C=C(C)C1CC=C(CN2CCC(N3CCc4cc(NC(=O)c5cc(C)on5)ccc43)C2)CC1` (stereo not given), for which the values for the growth inhibition in assay [1] and in assay [4] were 95% (active) and 90% (active), respectively. Besides, the results for the inhibition in assay [2] and in assay [3] were 26% and 0%, respectively. The result in assay [5], in assay [6], in assay [7] and in assay [8] was inactive.

As to `CCCN(CCC)C(=O)c1cc(C(=O)N[C@@H](Cc2ccccc2)[C@H](O)CNCc2cccc(C(F)(F)F)c2)cc(N2CCCCS2(=O)=O)c1`, the growth inhibition in assay [1] was 74% (active); in assay [4] it was 99% (active). The inhibition in assay [2] was -5%; in assay [3], 3%. The outcome in assay [5], in assay [6], in assay [7] and in assay [8] was inactive.

`O=C(NCCCCN1CCC(c2ccc3c(c2OCc2ccncc2)CCCC3)CC1)c1ccc(NC(=O)c2ccc(Cl)cc2)cc1`: the growth inhibition was 99% (active) in assay [1] and 100% (active) in assay [4]. The inhibition in assay [2] is 62% (active); in assay [3], -4%. For the same compound, the result in assay [5], in assay [6], in assay [7] and in assay [8] was inactive.

For the compound `CN1CCN(c2ccnc3ccc(NC(=O)Cc4ccc(-c5ccncc5)c5ccccc45)cc23)CC1`, the figures for the growth inhibition in assay [1] and in assay [4] were 101% (active) and 103% (active), respectively. Also, the inhibition in assay [2] was 32%; in assay [3], 3%. The result in assay [5], in assay [6], in assay [7] and in assay [8] was inactive.

For the compound `COc1cc(C(=O)NCCCN2CCN(c3cccc(Cl)c3)CC2)ccc1-c1cc2cc(Cl)c(Cl)cc2[nH]1`, the growth inhibition in assay [1] was 86% (active); in assay [4] it was 100% (active). Moreover, the inhibition is 35% in assay [2] and 0% in assay [3]. The outcome in assay [5], in assay [6], in assay [7] and in assay [8] was inactive.

In the case of `CCN(CC)CCN(Cc1ccc(-c2ccc(C(F)(F)F)cc2)cc1)C(=O)Cn1c(CCc2cccc(F)c2F)nc(=O)c2ccc(F)cc21`, the growth inhibition was 41% in assay [1] and 98% (active) in assay [4]. The inhibition in assay [2] is 14%; in assay [3] it was 3%. In addition, the result in assay [5], in assay [6], in assay [7] and in assay [8] was inactive.

For `O=C(/C=C/c1ccc(Cl)c(Cl)c1)NCCCCCN1CCC(NC(=O)c2ccc(F)cc2F)CC1`, the values for the growth inhibition in assay [1] and in assay [4] were 11% and 96% (active), respectively. Further, the inhibition in assay [2] is 17%; in assay [3] it was -3%. The result in assay [5], in assay [6], in assay [7] and in assay [8] was inactive.

In the case of `c1ccc(-c2ccc(-c3csc(Nc4ccncc4)n3)cc2)cc1`, the growth inhibition was 97% (active) in assay [1] and 101% (active) in assay [4]. Moreover, the inhibition in assay [2] is 30%; in assay [3] it was 3%. Moreover, the outcome in assay [5], in assay [6], in assay [7] and in assay [8] was inactive.

Regarding `O=C(Nc1ccc(Cl)c(Cl)c1)N(Cc1ccccc1Br)C1CCNCC1`, the values for the growth inhibition in assay [1] and in assay [4] were 8% and 96% (active), respectively. Moreover, the inhibition was 13% in assay [2] and 7% in assay [3]. The outcome in assay [5], in assay [6], in assay [7] and in assay [8] was inactive.

Consider `ON=C1c2cc(OCCN3CCCCC3)c(Cl)cc2-c2cc(Cl)c(OCCN3CCCCC3)cc21`, for which the results for the growth inhibition in assay [1] and in assay [4] were 98% (active) and 97% (active), respectively. Further, the inhibition was 99% (active) in assay [2] and 5% in assay [3]. For the same compound, the result in assay [5], in assay [6], in assay [7] and in assay [8] was inactive.

The values above are taken from PubChem BioAssay.
